Bioassay records (PubChem)
Hits are enriched below; roughly 1.8% of the tested compounds scored in any of these assays.
PGK inhibitor: T. brucei PGK inhibition. actives 0.043% (n = 380,000). Potency, µM (series often up to 57.5 µM), for inactives: at the top dose activity change, negative = inhibition, hits mostly inhibitors. AID 602233. P07378. PGK/GAPDH coupled, Kinase-Glo luminescence, 60 min; also: % is scaled to controls: 0 for no effect and ±100 for the full control effect; nearly all actives have a fitted effect of over 60% in size
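Luminescent ATP detection (Kinase-Glo Plus) follows a 60-minute room-temperature incubation, with wells lacking PGK as controls. Buffer: 100 mM TEA (pH 7.6), 5 mM MgCl2, 0.01% Tween-20. Coupling enzyme GAPDH (100 nM final) supplies unstable 1,3-BPG in-well.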
GLP1R ag: agonists of human GLP-1 receptor; P43220; HEK293 GLP-1R CRE-luciferase, luminescence, 4-6 h; cells express a hypersensitive GLP-1R form; Potency, µM (titrated, usually from 45.6 µM), without a hit: at the highest dose activation, actives largely listed as activators; actives 0.007% (n = 380,000); also: % of control where 0% means no effect
Target sequence (P43220 whole entry, looked up): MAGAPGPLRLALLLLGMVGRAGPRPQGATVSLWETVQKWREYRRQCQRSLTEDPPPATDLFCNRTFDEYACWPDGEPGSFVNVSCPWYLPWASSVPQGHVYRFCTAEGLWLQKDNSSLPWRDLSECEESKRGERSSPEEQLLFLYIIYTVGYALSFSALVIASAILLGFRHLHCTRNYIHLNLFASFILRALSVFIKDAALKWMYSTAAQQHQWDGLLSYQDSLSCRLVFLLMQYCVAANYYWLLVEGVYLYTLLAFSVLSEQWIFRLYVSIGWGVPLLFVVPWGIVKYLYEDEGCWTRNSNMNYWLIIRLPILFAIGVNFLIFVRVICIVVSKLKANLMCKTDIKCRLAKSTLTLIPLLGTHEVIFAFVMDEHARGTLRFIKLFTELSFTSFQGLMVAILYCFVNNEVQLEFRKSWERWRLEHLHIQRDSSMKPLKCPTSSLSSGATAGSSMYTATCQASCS
HEK293 tox: cytotoxic in the GLP-1 receptor inverse agonist counter-screen. HEK293 cAMP-luciferase reporter cells, luminescence, 24 h. actives 0.13% (n = 410,000). Potency, µM (highest dose often 38.3 µM), inactives show at the highest dose activity change, negative = inhibition, most hits filed as inhibitors;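 also: loss of luciferase light is scored as toxicity; % is scaled to controls: 0 for no effect and ±100 for the full control effect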
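Quantitative HTS format, 1536 wells, 200 cells/uL seeded. Compounds: 23 nL, 24 h, 37 °C. Detection: luciferase reagent, luminescence at 12 min RT; decreased signal taken as cytotoxic.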
Pin1 inh: human Pin1 inhibition. actives 0.009% (n = 390,000). Potency, µM (top dose mostly 115 µM), for the others: at the top dose activity, negative = inhibition, hits mostly inhibitors. AID 504891. Q13526. Pin1 FP peptide displacement, HiFluor488, 10 min; active = well fitted inhibition curve with a large enough effect in the polarisation, with a control signal flat, not every such curve was filed as active; inconclusive = small, poorly fitted or top-dose-only effect, or effect the other way, or a change in a side signal; inactive = no such curve, though single readings can be large or run the other way; the % refers to the polarisation; also: % is scaled to controls: 0 for no effect and ±100 for the full control effect
Target sequence (Q13526 whole entry, looked up): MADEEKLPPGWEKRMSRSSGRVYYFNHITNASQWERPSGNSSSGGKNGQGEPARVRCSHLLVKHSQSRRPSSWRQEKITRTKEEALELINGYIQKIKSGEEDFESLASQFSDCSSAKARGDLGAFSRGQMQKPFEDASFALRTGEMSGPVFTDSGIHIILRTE
GLP1R inv ag: acts as inverse agonist at human GLP-1 receptor. HEK293 GLP-1R CRE-luciferase, luminescence, 24 h; GLP-1R form is constitutively active. Potency, µM (doses to about 38.3 µM), for the others: at the top dose activity change, negative = inhibition, most hits filed as inhibitors. actives 1.6% (n = 410,000); also: % is scaled to controls: 0 for no effect and ±100 for the full control effect; nearly all actives have a fitted effect of over 55% in size
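Inverse agonists were sought by their lowering of basal cAMP reporter luciferase output in HEK293 cells stably carrying constitutively active human GLP-1R, after 24 h compound treatment.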
Tb PFK inh: blocks T. brucei phosphofructokinase. O15648. T. brucei PFK, ADP-Glo luminescence. Potency, µM (highest dose often 57.5 µM), without a hit: at the highest dose activity, negative = inhibition, actives largely listed as inhibitors. actives 0.17% (n = 330,000);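 also: 0% = uninhibited 1x PFK enzyme wells and -100% = no-enzyme wells; nearly all actives have a fitted effect of over 60% in size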
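Activity is normalized to no-enzyme wells (full inhibition) and 1.25 nM enzyme wells (no inhibition). Reaction: 0.5 mM F6P, 0.1 mM ATP, 45 min RT, ADP-Glo luminescence; concentration-response curves fitted and classed by quality.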
* = called active by the depositor; i = inactive; ? = inconclusive; · = no result given; [ ] = another dose, or the depositor's remark. Unless noted, calls follow the shape of the dose curve; as a rule, active = well fitted curve in the direction sought with a large enough effect; inconclusive = small, poorly fitted or top-dose-only effect, or another doubt; inactive = no such curve, though single readings can be large; an effect the other way counts as inactive or inconclusive. Potency is read from the fitted curve at half-maximal effect.

SMILES	PGK inhibitor	GLP1R ag	HEK293 tox	Pin1 inh	GLP1R inv ag	Tb PFK inh
CCCC1=Nc2cc(C(=O)NCCOC)ccc2Sc2ccccc21	·	·	?	2.6%	2.24µM*	·
O=c1cc(N2CCCCC2)c(-c2ccccc2)nn1Cc1ccc(F)cc1	-6.4%	-3.0%	-5.1%	1.6%	2µM*	2.8%
CCC(=O)Nc1cccc(-c2csc(-c3ccccc3)n2)c1	1.9%	-8.4%	-15.6%	-11.1%	0.3%	-3.4%
O=C1CS(=O)(=O)N(Cc2cccc(F)c2)c2ccc(Br)cc21	-3.6%	-2.8%	-5.5%	-6.3%	10µM*	0.0%
Cc1[nH]c2ccccc2c1SCCNC(=O)c1ccc(Br)o1	-5.9%	3.5%	-20.6%	?	11.2µM*	-7.6%
Cc1ccc(-c2nc(C(=O)NCc3ccccc3Cl)c3n2CCCCC3)cc1	1.3%	4.3%	0.7%	1.0%	?	·
S=C(Nc1cccc(Cl)c1)N(CCCN1CCCC1)Cc1cccn1Cc1ccc(Cl)cc1	i	-1.6%	?	1.1%	?	-8.9%
NC1=NC(S)C2N=CN=C2N1 (stereo not given)	·	13.0%	·	·	·	·
CCOc1cccc2sc(N3CCN(C(=O)C(C)(C)C)CC3)nc12	-0.7%	·	-0.5%	-0.3%	-7.2%	·
CC(=O)N=c1scc(-c2ccccc2)n1-c1cccc(O)c1	2.1%	6.8%	1.7%	-1.1%	11.2µM*	-0.9%
Cc1cccc(C(C)C)c1NC(=O)C1CCCN1S(=O)(=O)c1cccc2nsnc12 (stereo not given)	i	·	0.4%	4.7%	-12.3%	·
Cc1cccc(C(=O)Nc2cc(-c3ccccc3F)nn2-c2ccccc2)c1	-0.7%	·	0.3%	-5.6%	10µM*	·
COc1cccc(NC(=O)CSc2nnc(-c3ccoc3C)n2-c2ccccc2)c1	4.1%	4.0%	1.7%	?	11.2µM*	3.5%
O=C(/C=C/c1ccccc1Cl)Nc1cccc(S(=O)(=O)NC2=NCCCCC2)c1	-8.0%	9.3%	-5.0%	?	10µM*	-0.4%
Cc1ccc2c(c1)c(=O)c(C(=O)c1ccncc1)cn2CC(=O)Nc1ccccc1Cl	4.2%	·	2.7%	29.8%	16.4%	·
CC(=O)N1CCc2cc(Br)cc(S(=O)(=O)NCCc3cccc(C)c3)c21	-6.9%	·	-3.3%	-7.1%	2.7%	·
O=C(NCCCc1nc2ccccc2n1Cc1cccc(Cl)c1)c1ccco1	-7.3%	·	-15.0%	3.7%	-11.4%	·
Cc1ccc(-n2ncc(C(=O)Nc3cc(Cl)ccc3Cl)c2C2CCNCC2)cc1	-5.0%	0.0%	0.0%	-7.8%	7.08µM*	-4.0%
CCC(CC)C(=O)N1N=C(c2ccc(NS(C)(=O)=O)cc2)CC1c1ccc(C)cc1 (stereo not given)	-6.9%	15.4%	-26.6%	11.1%	8.91µM*	1.4%
CC1(C)C(=O)N(OCc2ccccc2)C(C)(C)C(=O)N1OCc1ccccc1	1.1%	0.8%	-4.2%	-1.5%	10µM*	4.4%
COc1cccc(C(c2sc3nc(-c4ccco4)nn3c2O)N2CCN(C)CC2)c1 (stereo not given)	-4.8%	·	5.5%	-8.4%	13.9%	·
Cc1ccc(-c2ccc(/C=N/c3ncn[nH]3)o2)cc1Cl	-0.4%	-17.1%	?	13.5%	8.91µM*	-9.2%
Cc1cc(C)c(S(=O)(=O)NCC(c2ccc(N(C)C)cc2)N2CCc3ccccc32)c(C)c1 (stereo not given)	-3.7%	·	0.3%	15.6%	2µM*	·
CC(C)(C)OC(=O)N(CCc1ccccc1)Cc1cccc(OCc2cccc(NC(=O)C3CCC3)c2)c1	-5.7%	-1.9%	6.7%	-4.4%	?	·
COc1cc(NS(=O)(=O)c2ccc(NC(=O)c3ccccc3C(=O)O)cc2)nc(OC)n1	1.0%	·	6.1%	-7.6%	15.1%	·
SMILES	PGK inhibitor	GLP1R ag	HEK293 tox	Pin1 inh	GLP1R inv ag	Tb PFK inh
CC(=O)CCc1ccc(OCC(=O)Nc2cccc(S(=O)(=O)N(C)c3ccccc3)c2)cc1	i	3.2%	7.8%	14.9%	11.2µM*	-3.2%
Nc1cc2c3c(cccc3c1)C(=O)N(CCN1CCCC1)C2=O	-6.5%	-7.8%	0.0%	?	?	-18.6%
CC(C)(C)c1ccc(C(=O)NCC(c2ccco2)S(=O)(=O)c2ccccc2)cc1 (stereo not given)	2.7%	·	-8.5%	?	?	·
Cc1ccc(N(Cc2cccs2)C(=O)c2ccc(OC(C)C)cc2)cc1	i	·	4.3%	?	?	·
O=C(CNc1cccc(Cl)c1)NNC(=S)NCc1ccccc1	-6.1%	-2.1%	-6.8%[0.307 µM]	-2.6%	-11.2%[0.307 µM]	-20.1%
O=C(O)C1=C(C(=O)O)C2C=CC1C2	11.2µM*	1.1%	2.1%	-1.7%	8.3%	·
Cc1nonc1CC(=O)N1CCc2c([nH]c3ccccc23)C1c1ccccc1F (stereo not given)	-7.4%	8.7%	-9.4%	-0.4%	?	-0.2%
C[Se]CCC(N)C(=O)O (stereo not given)	·	3.0%	·	·	·	·
COc1ccc(/C=C/C(=O)Nc2ccc3nc4c(c(Nc5ccc(OC)c(OC)c5)c3c2)CCCC4)cc1	-7.4%	·	4.47µM*	6.1%	8.91µM*	·
CC(=O)Nc1ccc(/C(C)=N/Nc2nc(Nc3cccc4ccccc34)nc(N3CCOCC3)n2)cc1	-1.7%	0.6%	-20.9%	0.1%	2.82µM*	-4.0%
CCn1c(=O)c(C(=O)NCCN2CCCCC2)c(O)c2ccccc21	-2.9%	3.2%	?	0.8%	2.82µM*	-1.2%
COc1cccc(C(=O)Oc2c(Br)cc(Br)cc2/C=N/NC(=O)c2cc(C)[nH]n2)c1	-6.0%	-0.4%	-1.1%	20.8%	6.31µM*	-1.2%
COc1ccc(-c2cn3nc(N4CCC(C(=O)NCc5ccccc5F)CC4)sc3n2)cc1	9.0%	·	0.3%	-8.5%	2.2%	·
Cc1ccc(Sc2ccc(NC(=O)CCN3C(=O)NC4(CCCC4)C3=O)cc2)c(C)c1	-1.4%	8.6%	-24.5%	-0.1%	11.2µM*	8.8%
CC(C)OCCCNC(=S)N1CCC(C(=O)c2ccc(Cl)cc2)CC1	i	-1.6%	-2.8%	-2.3%	?	-7.6%
COc1cc(NC(=O)c2c(C)nn(-c3ccc(F)cc3)c2-n2cccc2)cc(OC)c1	9.5%	24.1%	6.1%	-1.4%	4.2%	·
C=CCOc1cccc(/C=C2\C(=O)N(Cc3ccc(C)cc3)C(C)=C2C(=O)OC)c1	-2.0%	8.5%	-26.2%	?	4.47µM*	0.7%
CCCN(C(=O)Cn1ncc2c1-c1ccccc1OC2)c1cccc(C)c1	9.4%	·	0.9%	?	?	·
O=C1c2ccccc2/C(=C\c2ccc3[nH]ccc3c2)N1c1ccccc1	-7.1%	-2.0%	-3.6%	49.7%	1.1%	6.8%
CCC(C)Oc1nc(C)cc(C)c1S(=O)(=O)c1ccccc1C (stereo not given)	3.2%	1.7%	7.3%	-2.2%	8.91µM*	-4.4%
